Source: PubChem BioAssay (Tox21)
Values joined by “and” are separate entries in the source; they are usually repeats but may differ in a detail not shown here. Equal values may be shown once. Results filed as inconclusive are left out. Unmarked numbers belong to inactive results. Active and inactive are the calls of the source. The call rests on the fitted dose curve; in most records, active means well fitted curve in the direction sought with a large enough effect in the repeat runs; inconclusive means weak or mixed curves; inactive means no such curve, though single readings can be large; an effect the other way counts as inactive or inconclusive.

target: Cytochrome P450 2C9 (Homo sapiens) (UniProt P11712); assay: Cytochrome P450 Family 2 Subfamily C Member 9 (CYP2C9) small molecule antagonists: luciferase reporter qHTS assay (AID 1671198); settings: P450-Glo CYP2C9 enzyme assay, luciferin luminescence; series mostly up to 115 µM; activity change, negative = inhibition: at the top concentration
Sequence (P11712 whole entry, looked up): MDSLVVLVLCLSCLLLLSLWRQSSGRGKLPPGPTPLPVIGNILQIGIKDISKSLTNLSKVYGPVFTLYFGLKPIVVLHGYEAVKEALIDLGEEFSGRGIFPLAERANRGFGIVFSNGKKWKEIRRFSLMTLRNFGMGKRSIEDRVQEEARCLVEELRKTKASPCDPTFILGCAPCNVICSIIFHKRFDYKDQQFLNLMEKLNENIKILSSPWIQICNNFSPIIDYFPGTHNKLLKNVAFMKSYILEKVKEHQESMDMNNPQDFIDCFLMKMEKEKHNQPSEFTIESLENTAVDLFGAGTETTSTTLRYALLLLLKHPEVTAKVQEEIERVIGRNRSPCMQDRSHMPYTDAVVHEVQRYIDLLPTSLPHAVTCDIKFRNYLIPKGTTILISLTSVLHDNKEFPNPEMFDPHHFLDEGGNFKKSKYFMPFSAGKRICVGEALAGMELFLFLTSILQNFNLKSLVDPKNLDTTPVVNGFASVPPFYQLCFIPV
How it was run: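 P450-Glo proluciferin substrate with CYP2C9 enzyme; 10 min RT preincubation, then NADPH regeneration 1 h at 37C; luciferin detection reagent 20 min RT, luminescence in relative luminescence units.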
Further: nearly all actives have a fitted effect of over 50% in size.
On the % scale 0 is the no-effect control and ±100 the full control effect; potency means the concentration at half of the fitted maximal effect.

| Compound | Potency | activity change, negative = inhibition |
| --- | --- | --- |
| C#CC1(O)CC[C@H]2[C@@H]3CCC4=CCCC[C@@H]4[C@H]3CC[C@@]21C (some centres not stated) | 7.1 µM (active) and 6.92 µM (active) |  |
| CCCCNS(=O)(=O)c1ccc(C)cc1 | 22.4 µM (active) |  |
| C#C[C@]1(OC(C)=O)CC[C@H]2[C@@H]3CCC4=C/C(=N/O)CC[C@@H]4[C@H]3CC[C@@]21CC | 11 µM (active) |  |
| COC(=O)C1=C(C)NC(C)=C(C(=O)OCCN2CCN(C(c3ccccc3)c3ccccc3)CC2)C1c1cccc([N+](=O)[O-])c1 (configuration not stated) | 0.692 µM (active) |  |
| O=C1CCc2cc(OCCCCc3nnnn3C3CCCCC3)ccc2N1 | 12.3 µM (active) |  |
| CCC(C)(CCC(C)C)C(=O)[O][Sn]([CH3])([CH3])[O]C(=O)C(C)(CC)CCC(C)C (configuration not stated) | 25.2 µM (active) |  |
| COc1ccc2c(c1)c(CC(=O)OC/C=C(\C)CC/C=C(\C)CCC=C(C)C)c(C)n2C(=O)c1ccc(Cl)cc1 | 17.4 µM (active) |  |
| Nc1ccc(Oc2ccc(Cl)cc2)cc1 | 12.4 µM (active) |  |
| C#C[C@]1(OC(C)=O)CC[C@H]2[C@@H]3CCC4=C[C@@H](OC(C)=O)CC[C@@H]4[C@H]3CC[C@@]21C | 12.3 µM (active) |  |
| OC12N=C(c3ccccc3)SC1Cc1cc(Cl)ccc12 (configuration not stated) | 0.894 µM (active) |  |
| CCN1C(=O)c2ccccc2C1Nc1ccc(OCCN2CCCCC2)cc1 (configuration not stated) |  | -4.69% [at 53 µM] |
| CCCCCCC1CCCC(=O)O1 (configuration not stated) | 25.2 µM (active) |  |
| NC(=S)NC(N)=S | 7.96 µM (active) |  |
| O=C(/C=C/c1ccc(O)c(O)c1)O[C@@H](C(=O)O)[C@@H](OC(=O)/C=C/c1ccc(O)c(O)c1)C(=O)O |  | -9.83% |
| O=[N+]([O-])c1ccc(O)cc1C(F)(F)F | 22.4 µM (active) |  |
| O=c1c(O)c(-c2ccc(O)cc2O)oc2cc(O)cc(O)c12 | 21.1 µM (active) |  |
| NC(=O)c1cccc([N+](=O)[O-])c1 |  | 0.913% |
| Cc1ccc(O)c(O)c1 |  | -8.98% |
| OC[C@H]1O[C@H](O[C@H]2O[C@H](CO)[C@@H](O)[C@H](O)[C@H]2O)[C@H](O)[C@@H](O)[C@@H]1O |  | -3.24% |
| CN1CCCCC1CCN1c2ccccc2Sc2ccc(S(C)=O)cc21 (configuration not stated) |  | -0.785% [at 53 µM] |
| CCCCCC(C)OC(=O)COc1ccc(Cl)c2cccnc12 (configuration not stated) | 11.2 µM (active) |  |

target: Cytochrome P450 1A2 (Homo sapiens) (UniProt P05177); assay: Cytochrome P450 Family 1 Subfamily A Member 2 (CYP1A2) small molecule antagonists: luciferase reporter qHTS assay (AID 1671199); settings: P450-Glo CYP1A2 enzyme, luciferin luminescence, 1 h; series mostly up to 115 µM; activity change, negative = inhibition: at the top concentration
Sequence (P05177 whole entry, looked up): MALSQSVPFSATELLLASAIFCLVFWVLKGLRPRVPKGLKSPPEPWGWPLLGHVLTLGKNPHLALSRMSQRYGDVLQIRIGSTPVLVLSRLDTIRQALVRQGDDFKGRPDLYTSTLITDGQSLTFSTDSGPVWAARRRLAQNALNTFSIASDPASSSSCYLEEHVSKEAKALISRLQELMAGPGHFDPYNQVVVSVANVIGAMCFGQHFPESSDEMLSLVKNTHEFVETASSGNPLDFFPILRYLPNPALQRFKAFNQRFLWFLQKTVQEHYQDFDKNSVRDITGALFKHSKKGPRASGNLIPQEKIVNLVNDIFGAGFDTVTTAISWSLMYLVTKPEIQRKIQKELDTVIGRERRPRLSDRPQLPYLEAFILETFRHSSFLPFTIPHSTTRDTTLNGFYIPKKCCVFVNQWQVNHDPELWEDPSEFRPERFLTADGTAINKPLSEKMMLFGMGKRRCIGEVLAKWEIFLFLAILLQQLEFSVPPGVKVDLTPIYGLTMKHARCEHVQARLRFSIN
How it was run: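 Human CYP1A2 activity measured with a P450-Glo proluciferin substrate; compounds in DMSO preincubated 10 min at room temperature with enzyme-substrate mix, then NADPH regeneration system added for 1 h. Luciferin detection reagent, 20 min, luminescence read.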

| Compound | Potency | activity change, negative = inhibition |
| --- | --- | --- |
| C#CC1(O)CC[C@H]2[C@@H]3CCC4=CCCC[C@@H]4[C@H]3CC[C@@]21C (some centres not stated) | 39.9 µM (active) |  |
| CCCCNS(=O)(=O)c1ccc(C)cc1 | 31.7 µM (active) |  |
| C=CCn1c(=O)n(CC=C)c(=O)n(CC=C)c1=O | 31.6 µM (active) |  |
| c1ccc(SSc2ccccc2)cc1 | 3.19 µM (active) |  |
| COc1ccc2c(c1)c(CC(=O)OC/C=C(\C)CC/C=C(\C)CCC=C(C)C)c(C)n2C(=O)c1ccc(Cl)cc1 | 17.4 µM (active) |  |
| Nc1ccc(Oc2ccc(Cl)cc2)cc1 | 34.8 µM (active) |  |
| Oc1cc(Cl)cc(Cl)c1Cl | 16.3 µM (active) |  |
| C#C[C@]1(OC(C)=O)CC[C@H]2[C@@H]3CCC4=C[C@@H](OC(C)=O)CC[C@@H]4[C@H]3CC[C@@]21C |  | -11.4% [at 53 µM] |
| OC12N=C(c3ccccc3)SC1Cc1cc(Cl)ccc12 (configuration not stated) | 1.78 µM (active) |  |
| C=CC(=O)Nc1cc2c(Nc3ccc(F)c(Cl)c3)ncnc2cc1OCCCN1CCOCC1 |  | 11.5% [at 53 µM] |
| CCN1C(=O)c2ccccc2C1Nc1ccc(OCCN2CCCCC2)cc1 (configuration not stated) |  | 10.2% [at 53 µM] |
| CNC(=O)c1ccccc1Sc1ccc2c(/C=C/c3ccccn3)n[nH]c2c1 | 2.75 µM (active) |  |
| CCc1oc2ccccc2c1C(=O)c1cc(I)c(O)c(I)c1 |  | 15.4% [at 53 µM] |
| NC(=S)NC(N)=S | 35.6 µM (active) |  |
| CCO[C@@H]1O[C@H](C(COCc2ccccc2)OCc2ccccc2)[C@H](OCc2ccccc2)[C@H]1O (some centres not stated) |  | -18.9% [at 53 µM] |
| O=C(/C=C/c1ccc(O)c(O)c1)O[C@@H](C(=O)O)[C@@H](OC(=O)/C=C/c1ccc(O)c(O)c1)C(=O)O |  | -12% |
| CN1CCN(Cc2cc(-c3ccc4[nH]c(=O)oc4c3)co2)[C@@H](c2ccc(F)cc2)C1 |  | -18.8% |
| O=[N+]([O-])c1ccc(O)cc1C(F)(F)F | 35.6 µM (active) |  |
| [Cl][Pt-2]([Cl])([Cl])[Cl] | 35.7 µM (active) |  |
| NC(=O)c1cccc([N+](=O)[O-])c1 | 35.4 µM (active) |  |
| Cc1cc(C)c(/C=C2\C(=O)Nc3ccccc32)[nH]1 | 1.44 µM (active) |  |
| OC[C@H]1O[C@H](O[C@H]2O[C@H](CO)[C@@H](O)[C@H](O)[C@H]2O)[C@H](O)[C@@H](O)[C@@H]1O | 63.7 µM (active) |  |
| CCOC(=O)c1ccc(C2CCC(NC[C@H](O)COc3ccc(O)c(NS(C)(=O)=O)c3)CC2)cc1 (some centres not stated) |  | -10.4% |

target: Voltage-gated inwardly rectifying potassium channel KCNH2 (Homo sapiens) (UniProt Q12809); assay: Human Ether-a-go-go-Related Gene (hERG) channel small molecule antagonists: fluorescence cell-based qHTS assay (AID 1671200); settings: hERG-U2OS cells, FluxOR thallium flux fluorescence; series mostly up to 76.8 µM; activity change, negative = inhibition: at the top concentration;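 on activity change, negative = inhibition: hERG-expressing U2OS cells given a thallium stimulus after FluxOR II dye loading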
Sequence (Q12809 whole entry, looked up): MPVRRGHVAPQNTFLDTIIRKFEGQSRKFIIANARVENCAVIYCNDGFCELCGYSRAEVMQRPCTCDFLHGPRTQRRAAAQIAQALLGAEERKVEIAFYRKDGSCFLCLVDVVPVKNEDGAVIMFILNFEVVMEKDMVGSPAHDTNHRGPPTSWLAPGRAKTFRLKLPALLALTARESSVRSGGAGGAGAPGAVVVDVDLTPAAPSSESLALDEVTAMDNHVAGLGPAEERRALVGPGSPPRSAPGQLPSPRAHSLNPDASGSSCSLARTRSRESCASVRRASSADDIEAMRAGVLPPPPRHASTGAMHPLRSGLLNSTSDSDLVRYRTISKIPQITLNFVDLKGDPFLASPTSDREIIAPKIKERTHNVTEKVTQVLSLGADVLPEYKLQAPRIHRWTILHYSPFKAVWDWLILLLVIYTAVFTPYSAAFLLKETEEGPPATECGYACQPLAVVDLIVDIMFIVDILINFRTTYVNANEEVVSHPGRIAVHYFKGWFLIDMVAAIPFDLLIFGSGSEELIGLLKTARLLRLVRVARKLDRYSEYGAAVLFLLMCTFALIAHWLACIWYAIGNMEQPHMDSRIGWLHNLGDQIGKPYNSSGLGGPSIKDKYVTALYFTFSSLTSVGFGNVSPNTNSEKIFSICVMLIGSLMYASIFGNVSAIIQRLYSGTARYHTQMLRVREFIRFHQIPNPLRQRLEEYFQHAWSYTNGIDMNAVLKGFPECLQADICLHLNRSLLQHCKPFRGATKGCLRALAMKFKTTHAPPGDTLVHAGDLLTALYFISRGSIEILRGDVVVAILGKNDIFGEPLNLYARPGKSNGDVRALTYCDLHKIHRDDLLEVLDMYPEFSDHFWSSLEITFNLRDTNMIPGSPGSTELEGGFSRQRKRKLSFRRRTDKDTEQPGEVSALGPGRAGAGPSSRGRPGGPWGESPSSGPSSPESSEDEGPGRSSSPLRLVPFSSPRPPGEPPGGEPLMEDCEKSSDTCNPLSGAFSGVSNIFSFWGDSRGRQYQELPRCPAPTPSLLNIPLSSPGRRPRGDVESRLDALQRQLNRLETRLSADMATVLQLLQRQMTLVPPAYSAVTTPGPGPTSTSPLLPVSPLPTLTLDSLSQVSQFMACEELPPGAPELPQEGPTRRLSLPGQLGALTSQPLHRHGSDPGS
How it was run: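 Thallium served as the potassium surrogate; its influx into dye-loaded U2OS cells carrying the channel was measured by fluorescence over 2 min.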

| Compound | activity change, negative = inhibition | Potency |
| --- | --- | --- |
| CCCCNS(=O)(=O)c1ccc(C)cc1 | -5.62% |  |
| C#C[C@]1(OC(C)=O)CC[C@H]2[C@@H]3CCC4=C/C(=N/O)CC[C@@H]4[C@H]3CC[C@@]21CC | -21.9% [at 35.3 µM] |  |
| COC(=O)C1=C(C)NC(C)=C(C(=O)OCCN2CCN(C(c3ccccc3)c3ccccc3)CC2)C1c1cccc([N+](=O)[O-])c1 (configuration not stated) |  | 5.35 µM (active) |
| O=C1CCc2cc(OCCCCc3nnnn3C3CCCCC3)ccc2N1 | -18.3% [at 35.3 µM] |  |
| CCC(C)(CCC(C)C)C(=O)[O][Sn]([CH3])([CH3])[O]C(=O)C(C)(CC)CCC(C)C (configuration not stated) | 0.0213% |  |
| C=CCn1c(=O)n(CC=C)c(=O)n(CC=C)c1=O | 6.11% |  |
| COc1cccc2c1C(=O)c1c(O)c3c(c(O)c1C2=O)C[C@@](O)(C(C)=O)C[C@@H]3O[C@H]1C[C@H](N)[C@H](O)[C@H](C)O1 |  | inactive |
| c1ccc(SSc2ccccc2)cc1 | 6.31% |  |
| COc1ccc2c(c1)c(CC(=O)OC/C=C(\C)CC/C=C(\C)CCC=C(C)C)c(C)n2C(=O)c1ccc(Cl)cc1 | 0.208% [at 35.3 µM] |  |
| CN(C)[C@@H](CCOc1cccc2ccccc12)c1ccccc1 |  | 6.01 µM (active) |
| Oc1cc(Cl)cc(Cl)c1Cl | -16.9% |  |
| CC(C(=O)O)c1ccc2c(c1)[nH]c1ccc(Cl)cc12 (configuration not stated) | 0.915% [at 35.3 µM] |  |
| C#C[C@]1(OC(C)=O)CC[C@H]2[C@@H]3CCC4=C[C@@H](OC(C)=O)CC[C@@H]4[C@H]3CC[C@@]21C | -26.1% [at 35.3 µM] |  |
| OC12N=C(c3ccccc3)SC1Cc1cc(Cl)ccc12 (configuration not stated) | -22.6% |  |
| C=CC(=O)Nc1cc2c(Nc3ccc(F)c(Cl)c3)ncnc2cc1OCCCN1CCOCC1 | -21.9% [at 35.3 µM] |  |
| CCN1C(=O)c2ccccc2C1Nc1ccc(OCCN2CCCCC2)cc1 (configuration not stated) | -1.81% [at 35.3 µM] |  |
| CCCCCCC1CCCC(=O)O1 (configuration not stated) | -8.73% |  |

| Compound | activity change, negative = inhibition | Potency |
| --- | --- | --- |
| CNC(=O)c1ccccc1Sc1ccc2c(/C=C/c3ccccn3)n[nH]c2c1 | -8.06% [at 35.3 µM] |  |
| CCc1oc2ccccc2c1C(=O)c1cc(I)c(O)c(I)c1 | -28.2% [at 35.3 µM] |  |
| NC(=S)NC(N)=S | 1.01% |  |
| CCO[C@@H]1O[C@H](C(COCc2ccccc2)OCc2ccccc2)[C@H](OCc2ccccc2)[C@H]1O (some centres not stated) | -23.1% [at 35.3 µM] |  |
| O=C(/C=C/c1ccc(O)c(O)c1)O[C@@H](C(=O)O)[C@@H](OC(=O)/C=C/c1ccc(O)c(O)c1)C(=O)O | 12.5% |  |
| O=[N+]([O-])c1ccc(O)cc1C(F)(F)F | 2.32% |  |
| CC(C)(C)CC(C)(C)c1ccc(Nc2ccc(C(C)(C)CC(C)(C)C)cc2)cc1 | 0.578% [at 6.97 µM] |  |
| O=c1c(O)c(-c2ccc(O)cc2O)oc2cc(O)cc(O)c12 | -6.46% |  |
| Cc1ccc(N/N=c2\c(=O)cc/c(=N\Nc3ccc(S(=O)(=O)O)cc3)c2=O)c(C)c1 | -8.46% |  |
| NC(=O)c1cccc([N+](=O)[O-])c1 | 2.98% |  |
| Cc1ccc(O)c(O)c1 | -1.94% |  |
| Cc1cc(C)c(/C=C2\C(=O)Nc3ccccc32)[nH]1 | -13.3% [at 35.3 µM] |  |
| OC[C@H]1O[C@H](O[C@H]2O[C@H](CO)[C@@H](O)[C@H](O)[C@H]2O)[C@H](O)[C@@H](O)[C@@H]1O | -1.96% |  |
| CCCCCC(C)OC(=O)COc1ccc(Cl)c2cccnc12 (configuration not stated) |  | 9.77 µM (active) |
| Cc1cc(C(C)(C)C)c(O)c(C)c1Cn1c(=O)n(Cc2c(C)cc(C(C)(C)C)c(O)c2C)c(=O)n(Cc2c(C)cc(C(C)(C)C)c(O)c2C)c1=O | -1.31% |  |
| O=S(=O)(O)c1ccccc1/C=C/c1ccc(-c2ccc(/C=C/c3ccccc3S(=O)(=O)O)cc2)cc1 | -2.25% |  |
